Source: PubChem BioAssay (NCATS)
“And” between values parts separate entries of the source, which are not always exact repeats. Equal entries are not always repeated. Results filed as inconclusive are left out. Entries that show only a call come without a potency. The source holds several records for some structures; these can differ, active in one and inactive in another. The source made the active and inactive calls. The call rests on the fitted dose curve; in most records, active means well fitted curve in the direction sought with a large enough effect; inconclusive means small, poorly fitted or top-dose-only effect, or another doubt; inactive means no such curve, though single readings can be large; an effect the other way counts as inactive or inconclusive. Peptide text beside a SMILES is read from it.

Key:
[1] = qHTS assay to identify small molecule inhibitors of chordoma cells - UCH-2 (AID 1259356)
[2] = P-glycoprotein substrates identified in KB-8-5-11 adenocarcinoma cell line, qHTS therapeutic library screen (AID 1346987); further: nearly all actives have a fitted effect of over 65% in size
Method in brief: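 Luminescence from CellTiter-Glo, read 5 min after addition, quantified survival of KB-8-5-11 (P-gp-overexpressing) cells exposed to compounds for 72 h. AC50 was derived from concentration-response curves.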

[3] = NS1 protein of Zika virus - qHTS assay to identify small molecule inhibitors in human HEK 293 cells (AID 1347053); further: nearly all actives have a fitted effect of over 55% in size
Method in brief: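 Readout was TR-FRET using paired anti-NS1 antibodies after 24 h infection of HEK 293 cells with ZIKV MR766 (MOI = 0.5). Compound preceded virus by 1 h; reduced signal reflects lower NS1 expression.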

[4] = qHTS of pediatric cancer cell lines to identify multiple opportunities for drug repurposing: Primary screen for TC32 cells (AID 1347089); further: nearly all actives have a fitted effect of over 60% in size
Method in brief: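 Luminescent ATP read-out (CellTiter-Glo) of metabolically active TC32 cells after 48 h exposure. Concentration-response curves came from 11-point (MIPE, 0.78 nM–46 µM) or 8-point (NPC, 0.59 nM–46 µM) primary titrations; follow-up used 11 points.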

[5] = qHTS of pediatric cancer cell lines to identify multiple opportunities for drug repurposing: Primary screen for DAOY cells (AID 1347090); further: nearly all actives have a fitted effect of over 55% in size
Method in brief: (§1)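 Eight- or eleven-point concentration series, 48 h treatment at 37 degrees C in growth media; readout CellTiter-Glo luminescence. Potency and efficacy were taken from the concentration-response curves.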

[6] = qHTS of pediatric cancer cell lines to identify multiple opportunities for drug repurposing: Primary screen for SJ-GBM2 cells (AID 1347091)
Method in brief: as §1

[7] = qHTS of pediatric cancer cell lines to identify multiple opportunities for drug repurposing: Primary screen for A673 cells (AID 1347092); further: nearly all actives have a fitted effect of over 45% in size
Method in brief: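 Cell viability of A673 measured by CellTiter-Glo ATP luminescence after 48 hours compound exposure. Dilution series spanned 0.78 nM to 46 µM (MIPE, 11-point) or 0.59 nM to 46 µM (NPC, 8-point); bortezomib 2.3 uM positive control.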
Potency means the concentration at half of the fitted maximal effect.

Structure (SMILES) | Potency [1] | Potency [2] | Potency [3] | Potency [4] | Potency [5] | Potency [6] | Potency [7]
CC(C)(S)[C@@H](N)C(=O)O | inactive | inactive | inactive | inactive | inactive | inactive | inactive
Cc1nc2n(c(=O)c1CCN1CCC(c3noc4cc(F)ccc34)CC1)CCCC2 | inactive | inactive and 8.2 µM (active) | inactive | inactive | inactive | inactive | inactive
COc1cc(OC)c(C(=O)CCCN2CCCC2)c(OC)c1 | inactive | inactive | inactive | inactive | inactive | inactive | inactive
N=C(N=C(N)N)N1CCOCC1 | inactive | inactive | inactive | inactive | inactive | inactive | inactive
CN(C)c1ccc2nc3ccc(=[N+](C)C)cc-3sc2c1 | 14.6 µM (active) | 3.32 µM (active) and 6.51 µM (active) | inactive | 16.5 µM (active) and 21 µM (active) | 2.35 µM (active) and 6.68 µM (active) | 3.32 µM (active) and 2.66 µM (active) | 9.35 µM (active) and 8.41 µM (active)
Cc1c(C(=O)NN2CCCCC2)nn(-c2ccc(Cl)cc2Cl)c1-c1ccc(Cl)cc1 | inactive | 20.6 µM (active) | 18.7 µM (active) | inactive | inactive | 13.2 µM (active) | 4.69 µM (active)
Cn1c(NCCN(CCO)CCCc2ccc([N+](=O)[O-])cc2)cc(=O)n(C)c1=O | inactive | inactive | inactive | inactive | inactive | inactive | inactive
CC(S)C(=O)NCC(=O)O (configuration not stated) | inactive | inactive | inactive | inactive | inactive | inactive | 
O=C(O)c1cn(-c2ccc(F)cc2)c2cc(N3CCNCC3)c(F)cc2c1=O | inactive | inactive | inactive | inactive | inactive | inactive | inactive
Cc1ccc(C)c(OCCCC(C)(C)C(=O)O)c1 | inactive | inactive | inactive | inactive | inactive | inactive | 
O=C(O)CCNC(=O)c1ccc(N=Nc2ccc(O)c(C(=O)O)c2)cc1 | inactive | inactive | inactive | inactive | inactive | inactive | inactive
CCCCc1ccc2nc(NC(=O)OC)[nH]c2c1 | inactive | 11.8 nM (active) and 111 nM (active) | 1.32 µM (active) and inactive | 117 nM (active) and 47 nM (active) | 26.6 nM (active) | 1 nM (active) and 106 nM (active) | 9.3 nM (active) and 21.1 nM (active)
C=CCc1cc(OC)c(O)c(C(=O)NCCO)c1 | inactive | inactive | inactive | inactive | inactive | inactive | inactive
CCOC(=O)C1=C[C@@H](OC(CC)CC)[C@H](NC(C)=O)[C@@H](N)C1 | inactive | inactive | inactive | inactive | inactive | inactive | inactive
COC(=O)[C@H](Cc1ccccc1)NC(=O)[C@@H](N)CC(=O)O (H-Asp-Phe-OMe) | inactive | inactive | inactive | inactive | inactive | inactive | inactive
O=c1oc2cc(O)ccc2s1 | inactive | inactive | inactive | inactive | inactive | inactive | 9.35 µM (active)
CNC[C@@H](O)[C@@H](O)[C@H](O)[C@H](O)CO | inactive | inactive | inactive | inactive | inactive | inactive | inactive
CC(=O)NC[C@H]1CN(c2ccc(N3CCOCC3)c(F)c2)C(=O)O1 | inactive | inactive | inactive | inactive | inactive | inactive | inactive
CN1C(C(=O)Nc2ccccn2)=C(O)c2sccc2S1(=O)=O | inactive | inactive | inactive | inactive | inactive | inactive | inactive
CCOC(=O)c1c(C)n(C)c2ccc(O)cc12 | inactive | inactive | inactive | inactive | inactive | inactive | inactive
CC[C@]1(O)C[C@H]2CN(CCc3c([nH]c4ccccc34)[C@@](C(=O)OC)(c3cc4c(cc3OC)N(C=O)[C@H]3[C@@](O)(C(=O)OC)[C@H](OC(C)=O)[C@]5(CC)C=CCN6CC[C@]43[C@@H]65)C2)C1 | inactive | 1.05 µM (active) | 1.18 µM (active) and inactive | 33 nM (active) and 83.6 nM (active) | 59 nM (active) and 26.6 nM (active) | 1 nM (active) and 84.1 nM (active) | 4.7 nM (active) and 5.3 nM (active)
CCC[C@@H]1C[C@@H](C(=O)N[C@@H]([C@H]2O[C@H](SC)[C@H](O)[C@@H](O)[C@H]2O)[C@@H](C)O)N(C)C1 | inactive | inactive | inactive | inactive | inactive | inactive | inactive
O=C(OC1C[C@H]2CC[C@@H](C1)[N+]21CCCC1)C(O)(c1ccccc1)c1ccccc1 (some centres not stated) | inactive | inactive | inactive | inactive | inactive | inactive | inactive
C[C@]12CCC(=O)C=C1CC[C@@H]1[C@H]2[C@@H](O)C[C@@]2(C)[C@H]1CC[C@]2(O)C(=O)CO | inactive | inactive | inactive | inactive | inactive | inactive | 18.7 µM (active)
Cc1ccc(S(=O)(=O)NC(=O)NN2CC3CCCC3C2)cc1 (configuration not stated) | inactive | inactive | inactive | inactive | inactive | inactive | 
